# Inconclusive results are not listed. The source made the active and inactive calls. Calls come from the whole dose curve; as a rule, active = well fitted curve in the direction sought with a large enough effect (not every such curve was filed as active); inconclusive = small, poorly fitted or top-dose-only effect, or effect the other way, or another doubt; inactive = no such curve, though single readings can be large or run the other way.
# Test: Cell viability assay for measurement of the protective activity of small molecules against cell death caused by Zika virus infection in human neural progenitor cells (hNPCs)
# Details: hNPC ZIKV-induced death protection, ATP luminescence, 72 h; series mostly up to 46.1 µM
# In short: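 Luminescent ATP content after 72 h ZIKV infection (2 FFU/cell) of hNPCs, compounds added 1 h before virus. Protection expressed as percent inhibition of the infection-induced drop in cell viability.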
row,Compound,outcome
1,OCc1ccc(-c2ccc(-c3ccc(CO)s3)o2)s1,inactive
2,O=C(c1ccccc1)c1ccc2n1CCC2C(=O)O (centres undefined),inactive
3,COc1ccc(-c2coc3cc(O)ccc3c2=O)cc1,inactive
4,CC(C(=O)O)c1ccc2c(c1)[nH]c1ccc(Cl)cc12 (centres undefined),inactive
5,COc1ccc(-c2cc(=O)c3c(O)cc(O)cc3o2)cc1O,inactive
6,COc1cccc(-c2cc(=O)c3ccccc3o2)c1N,inactive
7,CC(C)Oc1ccc2c(=O)c(-c3ccccc3)coc2c1,inactive
8,Cc1ccc(O)c(N=Nc2ccccc2)n1,inactive
9,COc1ccc(-c2cc(=S)ss2)cc1,inactive
10,CCCCCCOc1ccccc1C(N)=O,inactive
11,O=C(O)[C@H](CC(=O)N1C[C@@H]2CCCC[C@H]2C1)Cc1ccccc1,inactive
12,Oc1ccc(/C=C/c2cc(O)cc(O)c2)cc1,inactive
13,CCN(CC)c1ccc(C(=C2C=CC(=[N+](CC)CC)C=C2)c2cc(S(=O)(=O)O)ccc2S(=O)(=O)[O-])cc1,inactive
14,O=c1c(-c2ccc(O)cc2)coc2cc(O)ccc12,inactive
15,CCCCCNC(=O)N1CCC(CN(Cc2ccc(Cl)cc2)Cc2ccc([N+](=O)[O-])s2)C1 (centres undefined),inactive
16,O=c1cc(-c2ccccc2)oc2cc(O)cc(O)c12,inactive
17,N#C/C(=C\c1ccc(O)c(O)c1)C(=O)Nc1ccccc1,inactive

row,Compound,outcome
1,Cc1cc(O)c2ccccc2c1O,inactive
2,CN1CC(=O)N/C1=N/C(=O)Nc1cccc(Cl)c1,inactive
3,Nc1nc2ccc([N+](=O)[O-])cc2s1,inactive
4,O=S(=O)(O)CCSSCCS(=O)(=O)O,inactive
5,Cc1nc(N)sc1-c1ccnc(Nc2ccc(N3CCOCC3)cc2)n1,inactive
6,N[C@H](CSC(c1ccccc1)(c1ccccc1)c1ccccc1)C(=O)O,inactive
7,COc1ccc(C=CC(=O)Nc2ccccc2C(=O)O)cc1OC,inactive
8,O=C(O)c1ccccc1Nc1cccc(C(F)(F)F)c1,inactive
9,O=C(O)c1cc([N+](=O)[O-])ccc1NCCCc1ccccc1,inactive
10,Nc1ccc(O)c(C(=O)O)c1,inactive
11,Cc1oncc1C(=O)Nc1ccc(C(F)(F)F)cc1,inactive
12,Cc1c(NC(=O)c2ccc(C(C)(C)C)cc2)cccc1-c1cn(C)c(=O)c(Nc2ccc(C(=O)N3CCOCC3)cc2)n1,inactive
13,CC1=C(CO)C(=O)O[C@@H]([C@@H](C)[C@H]2CC[C@H]3[C@@H]4C[C@H]5O[C@]56[C@@H](O)C=CC(=O)[C@]6(C)[C@@H]4CC[C@]23C)C1,inactive
14,CCCCCCCC/C=C/C(=O)O,inactive
15,CCOC1OC(=O)C[C@H]1NC(=O)[C@@H]1CCCN1C(=O)[C@@H](NC(=O)c1ccc(N)c(Cl)c1)C(C)(C)C (some centres undefined),inactive
16,CC(=NNC(=S)N1CCC1)c1ccccn1,inactive
17,COc1ccc(CC2=NN3C([C@@H](CCc4ccccc4)[C@@H](C)O)=NC(C)C3C(=O)N2)cc1OC (some centres undefined),inactive

# — PubChem BioAssay AID1224852 (National Center for Advancing Translational Sciences (NCATS), 2016)
